Test results: PubChem BioAssay AID2732 (Emory University Molecular Libraries Screening Center, 2010)
The campaign covered roughly 220,000 compounds. About 8,200 (3.7%) were called active.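 Rule for the calls: active = compounds that reduced the stress-induced luciferase reporter signal by more than about 70% of percent inhibition (limit read from the data); inactive = the rest.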 The sample as a whole holds a higher share of actives than the screen did.

Experiment: blockers of ER-stress CHOP reporter expression – cell-based, unfolded protein response, luciferase reporter, primary screen (AID 2732);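 note: 0% = tunicamycin plus vehicle and 100% = wells without tunicamycin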
Conditions: CHO-K1 CHOP-promoter luciferase, tunicamycin-induced, 15-18 h; at 10 µM; active compounds read high

Structure (SMILES) | inhibition
Cc1nc2nc(SCC(=O)c3ccccc3)[nH]c2cc1Br | -0.2% (inactive)
COc1cccc(CC(=O)Nc2ccc(-c3csc(C)n3)cc2)c1 | 7.07% (inactive)
C=CCNC(=O)c1sc(SC)cc1-c1ccc(Cl)cc1 | 72.1% (active)
CN(C(=O)Nc1ccc(Cl)cc1)n1cnc2ccccc2c1=O | 20.1% (inactive)
Cc1ccc(NC(=O)CC(=O)Nc2ccc(C)cc2)cc1 | 20.6% (inactive)
O=S(=O)(Nc1ccc(Cl)cn1)c1cnc(Cl)c(Br)c1 | 9.6% (inactive)
NC(=O)COc1ccc(NC(=O)c2ccccc2-c2ccccc2)cc1 | 6.67% (inactive)
CSCCC(NS(=O)(=O)c1ccc2c(c1)oc(=O)n2C)C(=O)NCc1ccccc1 (centres undefined) | 18.5% (inactive)
CCCc1c(C(=O)O)cnn1-c1ccc(Cl)cc1 | -2.68% (inactive)
O=C(NC1C2CC3CC(C2)CC1C3)c1ccc(N2CCNCC2)c([N+](=O)[O-])c1 (centres undefined) | -22.1% (inactive)
Cc1ccccc1NC(=O)c1ccc(COc2ccc3c(C)cc(=O)oc3c2)cc1 | 73.8% (active)
CSc1ccccc1NC(=O)CN(C)CC(=O)Nc1ccc(Cl)cc1[N+](=O)[O-] | 18.7% (inactive)
O=C(Nc1sc2c(c1-c1nc3ccccc3[nH]1)CCCC2)C1CC1 | 80.4% (active)
CCOC(=O)N1CCN(C(=O)C2CCN(c3ncnc4c3sc3cccc(F)c34)CC2)CC1 | 85.7% (active)
CC(=O)N1CCN(C(=O)Nc2cccc(C(F)(F)F)c2)CC1 | 26.5% (inactive)
CCOC(=O)c1cn(CC)c2cc(F)c(F)cc2c1=O | -15.5% (inactive)
O=C(Nc1ccc(Br)cn1)C1CCN(S(=O)(=O)c2cccs2)CC1 | 42.9% (inactive)
COc1ccc(-c2cc(C(F)(F)F)nc(SCC(=O)Nc3ccc4c(c3)OCO4)n2)cc1OC | 22.4% (inactive)
CCCCC(CC)CNC(=O)CCCCn1c(=O)[nH]c2ccsc2c1=O (centres undefined) | 10.3% (inactive)
Cc1cc(=O)oc2cc(OCCC[n+]3ccccc3)ccc12 | 3.91% (inactive)
Cc1ccc(S(=O)(=O)/N=C(/Nc2ccccn2)c2ccc(Cl)cc2)cc1 | 14.2% (inactive)
O=C(CN1CCN(C2CCCCC2)CC1)Nc1ccccc1N1CCCCC1 | 59.2% (inactive)
COC(=O)c1c(C)oc(C)c1S(=O)(=O)Nc1ccc(C(C)C)cc1 | 8.63% (inactive)
NC1=NC[C@@H](Cc2ccc(O)cc2)N1CC1CCCCC1 | -9.28% (inactive)

Structure (SMILES) | inhibition
CSc1sc(C(=O)NNC(=O)c2ccc(Cl)cc2)c2c1C=CCC2 | 0.19% (inactive)
O=C(Cc1csc(Nc2nc(=S)[nH]c3ccccc23)n1)NCCCN1CCN(c2cccc(Cl)c2)CC1 | 79.8% (active)
O=C(NCc1cccnc1)Nc1cccc(NC(=O)NCc2cccnc2)c1F | 7.4% (inactive)
CCc1nc(NCCO)c(C#N)c2c1CCCC2 | 17.2% (inactive)
NS(=O)(=O)c1cccnc1Nc1cccc(Cl)c1 | 5.4% (inactive)
O=C(CSc1nc(-c2ccco2)cc(C(F)(F)F)n1)NCc1cccs1 | 30.9% (inactive)
Cc1nc(Nc2ccc3c(c2)OCCO3)c2nnn(Cc3ccccc3Cl)c2n1 | 69.6% (inactive)
COc1ccc2nc(Nc3nc4ccc(NC(C)=O)cc4s3)sc2c1 | -58.2% (inactive)
CC(C)c1cc(CN2CCOCC2)cc(C(C)C)c1O | -5.16% (inactive)
Fc1ccccc1/C=N/n1c(-c2cccnc2)n[nH]c1=S | 6.74% (inactive)
O=S(=O)(NC(=S)Nc1ccccc1)c1ccc(F)cc1 | -27.1% (inactive)
CC1CN(c2nc(Nc3ccccc3)nc(N)c2[N+](=O)[O-])CC(C)O1 (centres undefined) | 9.58% (inactive)
COc1ccc2[nH]c(C(=O)Nc3ccccc3Cl)cc2c1 | 2.73% (inactive)
CCOC(=O)c1c(NC(=O)NC(C)(C)C)sc2c1CCN(C)C2 | 16.3% (inactive)
CC(C)c1c(O)nc(SCCOc2ccc(Cl)cc2)[nH]c1=O | 4.19% (inactive)
Cc1cccc(C2C3=C(CCCC3=O)N=C3c4ccccc4C(=O)C32)c1 (centres undefined) | 19.4% (inactive)
C=CCN1CC(C)/C(=N\O)CC1C (centres undefined) | -23.6% (inactive)
O=C(Nc1ccccc1)O/N=C1\CCCCC1c1ccc([N+](=O)[O-])cc1[N+](=O)[O-] (centres undefined) | 22.1% (inactive)
CCCC(=O)NC(Nc1ccccc1OC)C(Cl)(Cl)Cl (centres undefined) | 21.3% (inactive)
CC(C)(C)c1nnc(NC(=O)C2c3ccccc3Oc3ccccc32)s1 | 45.8% (inactive)
Cn1c(=N)n(CC(O)c2cccs2)c2ccccc21 (centres undefined) | 14.4% (inactive)
Cc1ccc(S(=O)(=O)N(C)CC(=O)OCC(=O)Nc2ccccc2)cc1 | -0.65% (inactive)
O=C(Nc1ccccc1)Nc1nc2ccccc2s1 | -20.1% (inactive)
COc1ccc(CCNC(=O)CSc2nc3[nH]ncc3c(=O)n2-c2cccc(C(F)(F)F)c2)cc1OC | 16.4% (inactive)

Structure (SMILES) | inhibition
COc1cc(C=O)ccc1Oc1nnnn1-c1ccccc1 | 4.01% (inactive)
O=C(/C=C/Nc1ccc(S(=O)(=O)Nc2cnc3ccccc3n2)cc1)c1cccnc1 | 12.4% (inactive)
CC1(C)CC(N2CCN(C(c3ccccc3)c3ccccc3)CC2)=CC(=[N+]2CCCCC2)C1 | 65.3% (inactive)
NC(=O)CC(NC(=O)Cc1cccc2ccccc12)c1ccc(NCc2cc(F)ccc2F)c([N+](=O)[O-])c1 (centres undefined) | 99.3% (active)
Cc1cccc(C)c1NC(=O)CSc1ccc([N+](=O)[O-])cn1 | -10.4% (inactive)
CCOC(=O)C1=NN(c2ccc(Cl)cc2)/C(=C/C2=NCCc3cc(OC)c(OC)cc32)S1 | -5.16% (inactive)
CCCCCCCN=C(C)c1ccccc1O | -7.28% (inactive)
FC(F)(F)c1nc2ccccc2nc1N/N=C/c1ccc(Cl)cc1 | 70.3% (active)
COc1cccc(OC)c1C(=O)Nc1ccc(N2CCCCC2)cc1 | 15.2% (inactive)
CCOC(=O)NNC(=O)c1ccc(Cl)cc1 | -19.9% (inactive)
Cc1ccccc1Cn1c2ccccc2c2cnn(CC(=O)NCc3ccco3)c(=O)c21 | 90.4% (active)
Cc1[nH]c2ccccc2c1C(=O)COC(=O)C(C)C | 9.48% (inactive)
O=C(Nc1nc2c(F)cc(F)cc2s1)C1COc2ccccc2O1 (centres undefined) | 17.5% (inactive)
O=C(/C=C/Sc1ncn[nH]1)c1ccc(Cl)cc1 | 105% (active)
Cc1[nH]n(-c2ccc(Cl)cc2)c(=O)c1/C=N/n1c(C)nc2ccccc2c1=O | 26.2% (inactive)
C=CCSc1nnc(NC(=O)c2ccc(NC(C)=O)cc2)s1 | 6.97% (inactive)
O=C(Nc1ccc(S(=O)(=O)Nc2nccs2)cc1)c1cccc(S(=O)(=O)N2CCOCC2)c1 | -32.6% (inactive)
CCn1nc(C)c(NC(=O)/C=C/c2ccc(OC)c(COc3ccc(Br)cc3)c2)c1C | 86.6% (active)
Cc1ccc(Cn2c(NC(=O)c3ccco3)nc3ccccc32)cc1 | 80.3% (active)
CCCSc1nc2c(c(=O)[nH]c(=O)n2C)n1CCc1ccccc1 | 19.8% (inactive)
O=C(Nc1ccccc1F)c1ccccc1-c1ccccc1 | 1.92% (inactive)
O=C1COc2ccc(C(=O)COC(=O)c3cccnc3Cl)cc2N1 | -9.06% (inactive)
CCCCCOc1ccc(/C=C/C(=O)NCCc2nc3ccccc3[nH]2)cc1OC | 70.7% (active)
COc1ccc2nc(NC(=O)c3ccc(Br)s3)sc2c1 | 95.9% (active)

Structure (SMILES) | inhibition
Brc1ccc(-c2csc(N/N=C/c3ccc4c(c3)OCO4)n2)cc1 | 26.8% (inactive)
CCOc1ccccc1N1CN(Cc2ccccc2)CNC1=S | 3.01% (inactive)
O=C(c1[nH]ncc1-c1ccc(Cl)cc1)C1CO1 (centres undefined) | -97.8% (inactive)
Cn1c2ccccc2c2cc(/C=C(\NC(=O)c3ccccc3)C(=O)NCC(=O)O)ccc21 | -15.8% (inactive)
C[C@H](NC(=O)c1nc[nH]c1C(=O)N[C@@H](C)C(=O)OC(C)(C)C)C(=O)OC(C)(C)C | 1.44% (inactive)
Clc1cccc(N=C2NN=C(c3ccc4c(c3)OCCO4)CS2)c1 | 10.5% (inactive)
Cc1nc(NCCN)c(C#N)c2c1COC(C)(C)C2 | 74.9% (active)
O=C(O)CCc1cccnc1 | 16.7% (inactive)
O=C(CC(O)(C(F)(F)F)C(F)(F)F)Nc1ccc(Cl)c(Cl)c1 | 86% (active)
COc1ccc(NC(=S)NCCNC(C)=O)cc1 | -5.59% (inactive)
CCC(C)(C)c1ccc(OCC(=O)N(C)C)c(C(C)(C)CC)c1 | 85.7% (active)
COCCNc1nc(-c2ccccc2)nc2c1oc1ccccc12 | 37.1% (inactive)
Cn1c(SCC(=O)N/N=C/c2ccc(O)c(O)c2)nc2ccccc21 | -4.19% (inactive)
O=S(=O)(c1ccccc1)N1CN(Cc2ccc(F)cc2)c2nc3ccccc3nc21 | 3.85% (inactive)
CC(C)CCn1c(CN(C)Cc2ccccc2)nc2c1c(=O)n(C)c(=O)n2C | 16% (inactive)
CC1=NOC(=O)/C1=C\c1ccccc1 | -18.4% (inactive)
O=C(CCCCCN1C(=O)c2cccc3cccc(c23)C1=O)NCc1ccco1 | 7.37% (inactive)
COc1ccc(/C=C2\N=C3CCCN3C2=O)cc1 | -36.1% (inactive)
O=C(Nc1nnc(-c2ccco2)o1)c1ccc(S(=O)(=O)N2CCOCC2)cc1 | 13.2% (inactive)
Cn1cc(/C=C/c2nc3ccccc3c(=O)n2-c2cccc([N+](=O)[O-])c2)c2ccccc21 | 86% (active)
COCCN(CCOC)C(=S)Nc1ccccc1Cl | 15.1% (inactive)
COc1cc(SC#N)ccc1N=Cc1c(C)[nH]n(-c2ccc(C)cc2)c1=O | 107% (active)
